# According to the supplement of paper PMC8728848:
# The entries come from a sample that favours the strongest signals as a whole.
# B1: CLEC7A (Homo sapiens), Q9BXN2 (protein)
# chain: MEYHPDLENLDEDGYTQLHFDSQSNTRIAVVSEKGSCAASPPWRLIAVILGILCLVILVIAVVLGTMAIWRSNSGSNTLENGYFLSRNKENHSQPTQSSLEDSVTPTKAVKTTGVLSSPCPPNWIIYEKSCYLFSMSLNSWDGSKRQCWQLGSNLLKIDSSNELGFIVKQVSSQPDNSFWIGLSRPQTEVPWLWEDGSTFSSNLFQIRTTATQENPSPNCVWIHVSVIYDQLCSVPSYSICEKKFSM
# B2: TbCVNHOb (Tuber borchii) (protein)
# chain: GSHIGPYMSFYASSEDVRTIEEGGRTWLVGRARRADGSWQDIKLDLDNIIGNRDGHLTWGEQNFTQSASDIRFNFEGGSNVPVLRAKLRNAAGGEQESDLNLGERLTNNNGDLVFN
# What was measured:
# Experiment in all cases: glycan array binding signal (z-score within array); higher = stronger binding
# Settings in all cases: glycan notation: IUPAC condensed, linker removed
# [1] = biological target: Fuc(a1-2)Gal(b1-3)GalNAc(b1-3)Gal(a1-4)Gal(b1-4)Glc
# How it was run: (§1)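 Glycan array data came from 3228 arrays in the Consortium for Functional Glycomics database, and only arrays with an available protein sequence were kept. Glycan names were put into IUPAC-condensed notation, and columns mapping to the same glycan were averaged. The binding signal is a within-array Z-score, averaged across arrays of one protein sequence run at different concentrations or buffers and across linkers. A negative Z-score can be read as non-binding.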
# [2] = biological target: Fuc(a1-2)Gal(b1-4)GlcNAc
# How it was run: as §1
# [3] = biological target: Fuc(a1-3)[Gal(b1-4)]GlcNAc(b1-4)Gal(b1-4)[Fuc(a1-3)]GlcNAc(b1-4)Gal(b1-4)[Fuc(a1-3)]GlcNAc
# How it was run: as §1
# [4] = biological target: Fuc(a1-3)[GalNAc(b1-4)]GlcNAc
# How it was run: as §1
# [5] = biological target: Gal(b1-4)GlcNAc(b1-3)Gal(b1-4)Glc
# How it was run: as §1
# [6] = biological target: Gal3S(b1-4)GlcNAc6S
# How it was run: as §1
# [7] = biological target: Gal3S6S(b1-4)GlcNAc6S
# How it was run: as §1
# [8] = biological target: GalNAc(b1-3)Gal(a1-4)Gal(b1-4)GlcNAc
# How it was run: as §1
# [9] = biological target: GlcNAc(b1-3)GalNAc
# How it was run: as §1
# [10] = biological target: GlcNAc(b1-4)GlcNAc(b1-4)GlcNAc(b1-4)GlcNAc(b1-4)GlcNAc
# How it was run: as §1
# [11] = biological target: Kdn(a2-3)Gal(b1-4)GlcNAc
# How it was run: as §1
# [12] = biological target: Man(a1-3)[Man(a1-6)]Man(a1-6)[Man(a1-2)Man(a1-3)]Man(b1-4)GlcNAc(b1-4)GlcNAc
# How it was run: as §1
# [13] = biological target: Neu5Ac(a2-3)Gal(b1-4)GlcNAc6S
# How it was run: as §1
# [14] = biological target: Neu5Ac(a2-6)Gal(b1-4)GlcNAc6S
# How it was run: as §1
# [15] = biological target: Neu5Ac(a2-8)Neu5Ac(a2-8)Neu5Ac
# How it was run: as §1
# [16] = biological target: Neu5Ac(a2-8)Neu5Ac(a2-8)Neu5Ac(a2-3)Gal(b1-4)Glc
# How it was run: as §1
# [17] = biological target: Fuc(a1-2)Gal(b1-3)GalNAc(b1-3)Gal(b1-4)Glc
# How it was run: as §1
# [18] = biological target: Fuc(a1-2)Gal(b1-4)Glc
# How it was run: as §1
# [19] = biological target: Fuc(a1-2)Gal(b1-4)GlcNAc(b1-3)Gal(b1-4)GlcNAc
# How it was run: as §1
# [20] = biological target: Fuc(a1-3)[Gal3S(b1-4)]GlcNAc
# How it was run: as §1
# [21] = biological target: Gal(a1-4)Gal(b1-4)Gal
# How it was run: as §1
# [22] = biological target: Gal(a1-6)Glc
# How it was run: as §1
# [23] = biological target: Gal(b1-3)[Fuc(a1-4)]GlcNAc(b1-3)Gal(b1-4)GlcNAc
# How it was run: as §1
# [24] = biological target: Gal(b1-3)[Neu5Ac(a2-6)]GlcNAc
# How it was run: as §1
# [25] = biological target: Gal(b1-3)[Neu5Ac(a2-6)]GlcNAc(a1-4)Gal(b1-4)Glc
# How it was run: as §1
# [26] = biological target: Gal(b1-4)GalNAc(b1-3)[Fuc(a1-2)]Gal(b1-4)GlcNAc
# How it was run: as §1
# [27] = biological target: GalNAc(b1-4)GlcNAc
# How it was run: as §1
# [28] = biological target: GlcA(b1-6)Gal
# How it was run: as §1
# [29] = biological target: GlcNAc(b1-3)Gal
# How it was run: as §1
# [30] = biological target: GlcNAc(b1-3)[GlcNAc(b1-4)][GlcNAc(b1-6)]GlcNAc
# How it was run: as §1
# [31] = biological target: GlcNAc(b1-4)GlcNAc(b1-4)GlcNAc
# How it was run: as §1
# [32] = biological target: Man(a1-2)Man(a1-2)Man(a1-3)Man
# How it was run: as §1
# [33] = biological target: Man(a1-2)Man(a1-2)Man(a1-3)[Man(a1-2)Man(a1-6)[Man(a1-3)]Man(a1-6)]Man(b1-4)GlcNAc(b1-4)GlcNAc
# How it was run: as §1
# [34] = biological target: Man(a1-3)[Man(a1-6)]Man(b1-4)GlcNAc(b1-4)GlcNAc
# How it was run: as §1
# [35] = biological target: Man(b1-4)GlcNAc
# How it was run: as §1
# [36] = biological target: Neu5Ac(a2-3)Gal(b1-3)GlcNAc6S
# How it was run: as §1
Binder,glycan array binding signal (z-score) [1],glycan array binding signal (z-score) [2],glycan array binding signal (z-score) [3],glycan array binding signal (z-score) [4],glycan array binding signal (z-score) [5],glycan array binding signal (z-score) [6],glycan array binding signal (z-score) [7],glycan array binding signal (z-score) [8],glycan array binding signal (z-score) [9],glycan array binding signal (z-score) [10],glycan array binding signal (z-score) [11],glycan array binding signal (z-score) [12],glycan array binding signal (z-score) [13],glycan array binding signal (z-score) [14],glycan array binding signal (z-score) [15],glycan array binding signal (z-score) [16],glycan array binding signal (z-score) [17],glycan array binding signal (z-score) [18],glycan array binding signal (z-score) [19],glycan array binding signal (z-score) [20],glycan array binding signal (z-score) [21],glycan array binding signal (z-score) [22],glycan array binding signal (z-score) [23],glycan array binding signal (z-score) [24],glycan array binding signal (z-score) [25],glycan array binding signal (z-score) [26],glycan array binding signal (z-score) [27],glycan array binding signal (z-score) [28],glycan array binding signal (z-score) [29],glycan array binding signal (z-score) [30],glycan array binding signal (z-score) [31],glycan array binding signal (z-score) [32],glycan array binding signal (z-score) [33],glycan array binding signal (z-score) [34],glycan array binding signal (z-score) [35],glycan array binding signal (z-score) [36]
B1,0.301,-0.842,0.278,-0.149,0.542,1.21,5.19,0.773,3.29,-0.613,0.64,0.549,-0.22,0.583,4.19,1.53,,,,,,,,,,,,,,,,,,,,
B2,2.01,,,,,,,,,,,,,,,,4.24,0.347,-0.268,-0.469,4.24,0.38,-0.231,-0.484,4.83,-0.367,-0.366,-0.483,-0.16,-0.077,-0.364,5.4,-0.449,-0.197,0.106,-0.045
